What all share (assay): DAPPL (digital affinity profiling via proximity ligation, sequencing); 10 mM Tris-HCl pH 7.5, 50 mM NaCl, 1 mM DTT, 4% glycerol, room temperature, 30 min; GST-TFs on glutathione beads, 16-mer random dsDNA library, 0.1% formaldehyde crosslink after washing; high values mean tight binding
Holding throughout (conditions): protein: recombinant; tags: N-terminal GST; dsDNA, one strand shown

The target in one test is T1, FLI1 (Homo sapiens, UniProt Q01543 1-452).
T1 sequence: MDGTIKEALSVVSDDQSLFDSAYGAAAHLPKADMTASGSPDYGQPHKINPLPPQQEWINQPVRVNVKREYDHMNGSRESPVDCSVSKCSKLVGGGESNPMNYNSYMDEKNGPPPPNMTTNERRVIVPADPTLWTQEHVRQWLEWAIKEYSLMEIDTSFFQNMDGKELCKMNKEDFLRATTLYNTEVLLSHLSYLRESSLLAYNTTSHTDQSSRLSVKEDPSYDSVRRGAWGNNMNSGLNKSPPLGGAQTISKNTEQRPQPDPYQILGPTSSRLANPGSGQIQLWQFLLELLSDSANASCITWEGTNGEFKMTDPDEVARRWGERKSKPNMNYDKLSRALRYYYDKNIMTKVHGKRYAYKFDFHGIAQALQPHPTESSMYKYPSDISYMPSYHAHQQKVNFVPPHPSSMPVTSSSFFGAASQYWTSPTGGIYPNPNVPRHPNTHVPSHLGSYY
In outline:
(§1)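 The binding signal reported is, for every hexamer, its read frequency for a factor over its read frequency for the tag-only sample. Reads came from pools of yeast-expressed, GST-fused human transcription factors on glutathione beads, barcoded with DNA and mixed with that sample, which were incubated with 200 nmole of a random double-stranded 16-mer DNA library in Tris/NaCl/DTT/glycerol buffer at room temperature for 30 min. After washing, the pools were crosslinked with 0.1% formaldehyde, proximity-ligated with BsaI/T4 ligase for 1 h at 37 °C, PCR-amplified and sequenced on an Illumina NextSeq500.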

The next test has as its target T2, ELK1 (Homo sapiens, UniProt P19419 1-428).
T2 sequence: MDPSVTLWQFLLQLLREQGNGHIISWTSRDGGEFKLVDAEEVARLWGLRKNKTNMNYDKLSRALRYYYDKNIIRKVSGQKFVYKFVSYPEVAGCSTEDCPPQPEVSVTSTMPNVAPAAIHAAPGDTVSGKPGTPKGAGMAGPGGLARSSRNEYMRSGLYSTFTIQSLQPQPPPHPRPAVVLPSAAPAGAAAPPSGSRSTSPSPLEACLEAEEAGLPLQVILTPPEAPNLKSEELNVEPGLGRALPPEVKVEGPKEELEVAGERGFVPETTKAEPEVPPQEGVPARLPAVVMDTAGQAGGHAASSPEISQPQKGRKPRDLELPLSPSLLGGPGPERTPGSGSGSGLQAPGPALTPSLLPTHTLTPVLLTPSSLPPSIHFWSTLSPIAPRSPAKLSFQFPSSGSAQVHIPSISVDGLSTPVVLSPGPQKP
In outline:
as §1

The target of a further test is T3, GABPA (Homo sapiens, UniProt Q06546 1-454).
T3 sequence: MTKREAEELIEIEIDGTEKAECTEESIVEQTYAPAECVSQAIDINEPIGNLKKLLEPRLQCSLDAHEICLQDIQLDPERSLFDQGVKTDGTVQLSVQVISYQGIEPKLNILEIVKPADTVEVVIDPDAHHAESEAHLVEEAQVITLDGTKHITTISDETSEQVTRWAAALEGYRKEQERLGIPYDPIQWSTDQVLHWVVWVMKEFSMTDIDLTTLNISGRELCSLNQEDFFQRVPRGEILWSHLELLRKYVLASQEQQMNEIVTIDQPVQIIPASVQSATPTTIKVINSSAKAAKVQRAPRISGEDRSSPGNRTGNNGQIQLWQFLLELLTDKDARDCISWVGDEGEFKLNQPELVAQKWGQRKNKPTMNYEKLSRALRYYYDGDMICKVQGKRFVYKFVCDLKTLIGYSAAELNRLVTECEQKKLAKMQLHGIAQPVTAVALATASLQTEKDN
A digest of the protocol:
as §1

The target of a further test is T4, ERG (Homo sapiens, UniProt P11308 1-479).
T4 sequence: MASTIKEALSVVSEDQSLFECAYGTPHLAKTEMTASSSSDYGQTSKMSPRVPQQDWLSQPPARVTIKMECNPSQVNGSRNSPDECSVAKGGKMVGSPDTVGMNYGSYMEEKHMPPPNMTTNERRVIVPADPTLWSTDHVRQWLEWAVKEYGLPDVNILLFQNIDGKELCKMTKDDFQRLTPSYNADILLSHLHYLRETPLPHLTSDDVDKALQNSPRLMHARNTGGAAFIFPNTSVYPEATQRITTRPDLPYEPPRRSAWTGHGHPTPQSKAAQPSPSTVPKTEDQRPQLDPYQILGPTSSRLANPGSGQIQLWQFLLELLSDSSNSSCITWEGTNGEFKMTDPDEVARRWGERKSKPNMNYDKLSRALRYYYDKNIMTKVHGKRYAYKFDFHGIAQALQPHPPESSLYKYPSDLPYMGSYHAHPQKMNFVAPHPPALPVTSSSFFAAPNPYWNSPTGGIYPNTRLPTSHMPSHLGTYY
A digest of the protocol:
as §1

Another test concerns the target ELF1 (Homo sapiens, UniProt P32519 1-619). A digest of the protocol:
as §1

The target in a further test is T5, EHF (Homo sapiens, UniProt Q9NZC4 1-300).
T5 sequence: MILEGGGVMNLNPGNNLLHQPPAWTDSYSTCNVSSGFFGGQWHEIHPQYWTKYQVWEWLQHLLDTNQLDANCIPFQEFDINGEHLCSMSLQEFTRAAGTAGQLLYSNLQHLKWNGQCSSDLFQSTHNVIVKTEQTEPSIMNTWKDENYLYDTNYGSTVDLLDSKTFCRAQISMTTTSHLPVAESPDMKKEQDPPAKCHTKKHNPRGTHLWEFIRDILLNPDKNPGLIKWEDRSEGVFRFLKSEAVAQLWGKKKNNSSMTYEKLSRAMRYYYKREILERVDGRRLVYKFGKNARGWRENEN
A digest of the protocol:
as §1

The next test has as its target SPI1 (Homo sapiens, UniProt P17947 1-270). A digest of the protocol: as §1
The target in the next test is SPIB (Homo sapiens, UniProt Q01892 1-262). In outline:
as §1

Another test has as its target T6, ELK3 (Homo sapiens, UniProt P41970 1-407).
T6 sequence: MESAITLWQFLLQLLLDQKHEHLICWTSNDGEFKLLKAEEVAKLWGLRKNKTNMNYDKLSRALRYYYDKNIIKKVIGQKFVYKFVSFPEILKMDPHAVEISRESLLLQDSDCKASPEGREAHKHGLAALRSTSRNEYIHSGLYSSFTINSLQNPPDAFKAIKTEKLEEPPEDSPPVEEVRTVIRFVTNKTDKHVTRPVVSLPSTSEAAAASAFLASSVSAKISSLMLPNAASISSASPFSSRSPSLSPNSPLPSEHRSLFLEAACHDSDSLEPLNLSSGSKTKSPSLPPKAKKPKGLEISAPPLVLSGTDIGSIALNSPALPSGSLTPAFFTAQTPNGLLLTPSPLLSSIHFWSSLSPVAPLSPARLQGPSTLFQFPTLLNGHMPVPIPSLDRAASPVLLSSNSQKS
A digest of the protocol:
as §1

The next test addresses T7, FEV (Homo sapiens, UniProt Q99581 1-238).
T7 sequence: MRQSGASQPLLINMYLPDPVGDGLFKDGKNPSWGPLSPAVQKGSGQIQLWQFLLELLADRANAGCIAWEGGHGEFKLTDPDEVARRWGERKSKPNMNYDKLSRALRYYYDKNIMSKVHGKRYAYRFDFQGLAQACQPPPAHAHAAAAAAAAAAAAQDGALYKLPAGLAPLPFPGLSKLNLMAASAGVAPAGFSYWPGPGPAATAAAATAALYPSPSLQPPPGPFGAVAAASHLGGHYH
In outline:
as §1

The target of another test is ETV5 (Homo sapiens, UniProt P41161 1-510). A digest of the protocol: as §1
For the next test, the target named is T8, SPIC (Homo sapiens, UniProt Q8N5J4 1-248).
T8 sequence: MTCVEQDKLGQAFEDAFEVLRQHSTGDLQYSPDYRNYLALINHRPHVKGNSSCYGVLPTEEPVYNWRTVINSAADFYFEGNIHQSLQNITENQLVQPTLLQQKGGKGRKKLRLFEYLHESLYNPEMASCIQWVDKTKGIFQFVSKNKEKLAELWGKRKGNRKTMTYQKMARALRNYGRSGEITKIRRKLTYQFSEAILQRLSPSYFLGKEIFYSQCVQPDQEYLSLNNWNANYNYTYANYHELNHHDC
In outline: as §1

Another test has as its target ELF4 (Homo sapiens, UniProt Q99607 1-663). In outline:
as §1

For a further test, the target named is T9, ELK4 (Homo sapiens, UniProt P28324-2 1-405).
T9 sequence: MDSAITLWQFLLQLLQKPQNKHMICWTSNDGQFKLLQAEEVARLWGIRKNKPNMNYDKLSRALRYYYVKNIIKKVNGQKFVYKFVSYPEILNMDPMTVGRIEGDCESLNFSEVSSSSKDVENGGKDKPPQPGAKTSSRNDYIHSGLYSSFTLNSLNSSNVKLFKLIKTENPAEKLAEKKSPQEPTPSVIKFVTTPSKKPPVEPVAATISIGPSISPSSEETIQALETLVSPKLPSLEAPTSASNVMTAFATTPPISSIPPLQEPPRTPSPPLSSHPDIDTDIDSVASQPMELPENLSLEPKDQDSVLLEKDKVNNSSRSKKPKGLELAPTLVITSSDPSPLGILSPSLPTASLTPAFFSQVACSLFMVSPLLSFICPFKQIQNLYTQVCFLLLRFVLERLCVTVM
In outline:
as §1

A further test deals with T10, ETV2 (Homo sapiens, UniProt O00321 1-342).
T10 sequence: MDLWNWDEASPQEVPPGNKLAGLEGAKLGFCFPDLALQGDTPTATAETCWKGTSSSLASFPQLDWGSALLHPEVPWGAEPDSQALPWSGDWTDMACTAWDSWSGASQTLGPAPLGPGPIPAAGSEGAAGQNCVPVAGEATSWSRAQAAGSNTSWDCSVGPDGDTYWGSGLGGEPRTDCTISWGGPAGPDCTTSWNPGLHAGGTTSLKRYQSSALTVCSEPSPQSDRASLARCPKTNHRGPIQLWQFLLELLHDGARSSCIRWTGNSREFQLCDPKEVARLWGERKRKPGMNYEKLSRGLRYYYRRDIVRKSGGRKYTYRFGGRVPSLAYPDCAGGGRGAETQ
In outline:
as §1

The target in the next test is T11, ELF3 (Homo sapiens, UniProt P78545 1-371).
T11 sequence: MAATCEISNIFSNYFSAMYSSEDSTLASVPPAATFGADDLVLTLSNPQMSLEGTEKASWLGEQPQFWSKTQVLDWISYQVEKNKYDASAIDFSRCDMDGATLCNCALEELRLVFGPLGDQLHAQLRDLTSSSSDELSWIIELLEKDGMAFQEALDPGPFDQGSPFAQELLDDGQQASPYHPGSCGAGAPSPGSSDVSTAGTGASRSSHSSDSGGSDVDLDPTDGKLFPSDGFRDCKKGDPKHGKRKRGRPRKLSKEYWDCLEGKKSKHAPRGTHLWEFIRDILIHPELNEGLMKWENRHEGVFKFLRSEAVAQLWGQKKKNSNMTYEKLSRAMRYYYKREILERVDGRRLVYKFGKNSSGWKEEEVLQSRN
A digest of the protocol:
as §1

The next test addresses ETV1 (Homo sapiens, UniProt P50549 1-477). A digest of the protocol: as §1

Chain of ELF4 (Q99607 whole entry): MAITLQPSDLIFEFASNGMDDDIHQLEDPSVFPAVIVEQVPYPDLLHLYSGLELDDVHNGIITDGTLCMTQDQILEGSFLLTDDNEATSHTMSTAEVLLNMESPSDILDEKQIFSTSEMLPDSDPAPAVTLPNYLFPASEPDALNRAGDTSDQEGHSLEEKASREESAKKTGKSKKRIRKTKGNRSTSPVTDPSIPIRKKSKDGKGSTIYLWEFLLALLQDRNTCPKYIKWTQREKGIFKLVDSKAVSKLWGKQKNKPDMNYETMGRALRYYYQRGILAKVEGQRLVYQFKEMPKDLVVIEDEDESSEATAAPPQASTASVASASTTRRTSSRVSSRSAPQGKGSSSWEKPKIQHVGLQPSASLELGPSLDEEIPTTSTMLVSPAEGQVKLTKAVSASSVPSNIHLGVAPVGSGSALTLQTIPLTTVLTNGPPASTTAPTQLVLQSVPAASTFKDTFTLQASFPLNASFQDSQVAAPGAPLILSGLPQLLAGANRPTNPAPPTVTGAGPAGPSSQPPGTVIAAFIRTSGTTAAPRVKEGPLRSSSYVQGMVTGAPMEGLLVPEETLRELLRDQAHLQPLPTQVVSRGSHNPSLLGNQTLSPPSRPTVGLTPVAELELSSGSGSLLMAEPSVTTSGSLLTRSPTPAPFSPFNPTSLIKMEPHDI
Chain of SPIB (Q01892 whole entry): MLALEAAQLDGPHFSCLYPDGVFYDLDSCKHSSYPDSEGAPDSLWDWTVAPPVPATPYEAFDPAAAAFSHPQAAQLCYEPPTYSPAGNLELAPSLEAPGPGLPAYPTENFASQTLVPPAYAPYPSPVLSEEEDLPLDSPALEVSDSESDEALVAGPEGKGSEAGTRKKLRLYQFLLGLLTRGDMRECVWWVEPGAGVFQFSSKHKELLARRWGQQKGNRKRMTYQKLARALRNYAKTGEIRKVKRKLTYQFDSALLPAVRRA
Chain of ETV5 (P41161 whole entry): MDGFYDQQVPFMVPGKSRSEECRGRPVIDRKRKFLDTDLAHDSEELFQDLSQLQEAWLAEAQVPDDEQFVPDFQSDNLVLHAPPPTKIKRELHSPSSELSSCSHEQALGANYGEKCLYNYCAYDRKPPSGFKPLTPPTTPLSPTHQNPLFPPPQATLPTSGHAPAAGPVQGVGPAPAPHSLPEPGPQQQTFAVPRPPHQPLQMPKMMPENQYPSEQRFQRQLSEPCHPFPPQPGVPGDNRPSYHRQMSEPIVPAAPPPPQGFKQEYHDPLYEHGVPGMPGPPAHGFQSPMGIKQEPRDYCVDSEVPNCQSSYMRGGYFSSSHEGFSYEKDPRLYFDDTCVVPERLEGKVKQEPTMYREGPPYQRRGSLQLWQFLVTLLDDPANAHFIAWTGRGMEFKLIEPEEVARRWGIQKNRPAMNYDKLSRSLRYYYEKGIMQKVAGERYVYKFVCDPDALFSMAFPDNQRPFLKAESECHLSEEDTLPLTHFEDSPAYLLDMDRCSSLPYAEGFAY
Chain of ETV1 (P50549 whole entry): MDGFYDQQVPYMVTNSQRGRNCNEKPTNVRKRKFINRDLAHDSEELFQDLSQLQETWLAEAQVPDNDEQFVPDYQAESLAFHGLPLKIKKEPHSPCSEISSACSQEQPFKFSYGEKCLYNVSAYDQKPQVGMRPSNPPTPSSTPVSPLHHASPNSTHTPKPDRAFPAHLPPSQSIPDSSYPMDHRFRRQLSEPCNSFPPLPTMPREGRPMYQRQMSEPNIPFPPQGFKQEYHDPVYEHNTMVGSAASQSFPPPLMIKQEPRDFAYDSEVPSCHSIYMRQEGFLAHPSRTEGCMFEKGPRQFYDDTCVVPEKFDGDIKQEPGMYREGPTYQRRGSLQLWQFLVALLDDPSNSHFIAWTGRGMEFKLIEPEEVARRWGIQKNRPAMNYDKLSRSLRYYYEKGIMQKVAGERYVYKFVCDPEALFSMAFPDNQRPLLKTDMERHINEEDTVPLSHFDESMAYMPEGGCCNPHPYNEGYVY
Chain of ELF1 (P32519 whole entry): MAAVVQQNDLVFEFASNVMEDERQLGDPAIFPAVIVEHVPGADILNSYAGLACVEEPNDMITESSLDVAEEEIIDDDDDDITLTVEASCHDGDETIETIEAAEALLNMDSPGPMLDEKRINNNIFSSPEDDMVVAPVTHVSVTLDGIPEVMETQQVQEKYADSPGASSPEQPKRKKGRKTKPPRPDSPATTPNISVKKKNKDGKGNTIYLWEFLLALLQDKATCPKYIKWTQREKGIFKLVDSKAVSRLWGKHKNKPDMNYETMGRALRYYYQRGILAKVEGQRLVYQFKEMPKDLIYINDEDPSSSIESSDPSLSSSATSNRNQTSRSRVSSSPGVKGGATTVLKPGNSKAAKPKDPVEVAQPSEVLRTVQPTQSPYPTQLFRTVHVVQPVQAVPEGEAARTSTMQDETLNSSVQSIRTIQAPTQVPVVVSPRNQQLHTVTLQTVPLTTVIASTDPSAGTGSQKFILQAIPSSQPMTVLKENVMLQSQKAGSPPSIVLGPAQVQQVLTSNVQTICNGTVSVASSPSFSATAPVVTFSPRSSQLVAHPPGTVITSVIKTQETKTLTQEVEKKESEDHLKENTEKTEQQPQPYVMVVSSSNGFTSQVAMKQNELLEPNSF

For CCCCCG, the binding signal was 1.21 fold enrichment (6-mer frequency, TF over GST control) in the test with FLI1; 1.09 fold enrichment (6-mer frequency, TF over GST control) with ELK1; 1.03 fold enrichment (6-mer frequency, TF over GST control) with GABPA; 1.18 fold enrichment (6-mer frequency, TF over GST control) with ERG; 1.1 fold enrichment (6-mer frequency, TF over GST control) with ELF1; 1.1 fold enrichment (6-mer frequency, TF over GST control) with EHF. Besides, the binding signal with SPI1 was 1.08 fold enrichment (6-mer frequency, TF over GST control); with SPIB, 1.09 fold enrichment (6-mer frequency, TF over GST control); with ELK3 it was 1.07 fold enrichment (6-mer frequency, TF over GST control); in the test with FEV, 1.2 fold enrichment (6-mer frequency, TF over GST control); in the test with ETV5, 1.08 fold enrichment (6-mer frequency, TF over GST control); with SPIC, 1.14 fold enrichment (6-mer frequency, TF over GST control). Besides, the binding signal was 1.18 fold enrichment (6-mer frequency, TF over GST control) with ELF4; 1.16 fold enrichment (6-mer frequency, TF over GST control) in the test with ELK4; 1.03 fold enrichment (6-mer frequency, TF over GST control) with ETV2; 1.22 fold enrichment (6-mer frequency, TF over GST control) in the test with ELF3; 1.04 fold enrichment (6-mer frequency, TF over GST control) with ETV1.
Regarding CGACGC, the binding signal with FLI1 was 1.11 fold enrichment (6-mer frequency, TF over GST control); with ELK1, 1.11 fold enrichment (6-mer frequency, TF over GST control); in the test with GABPA it was 1.04 fold enrichment (6-mer frequency, TF over GST control); with ERG, 1.05 fold enrichment (6-mer frequency, TF over GST control); with ELF1 it was 1.16 fold enrichment (6-mer frequency, TF over GST control); with EHF, 1.06 fold enrichment (6-mer frequency, TF over GST control). Besides, the binding signal in the test with SPI1 was 1.06 fold enrichment (6-mer frequency, TF over GST control); with SPIB, 1.08 fold enrichment (6-mer frequency, TF over GST control); in the test with ELK3 it was 1.01 fold enrichment (6-mer frequency, TF over GST control); in the test with ETV5 it was 1.07 fold enrichment (6-mer frequency, TF over GST control); in the test with SPIC it was 1.09 fold enrichment (6-mer frequency, TF over GST control); with ELF4 it was 1.09 fold enrichment (6-mer frequency, TF over GST control). The binding signal with ELK4 is 1.07 fold enrichment (6-mer frequency, TF over GST control); with ETV2, 1.16 fold enrichment (6-mer frequency, TF over GST control); with ELF3, 1.28 fold enrichment (6-mer frequency, TF over GST control); in the test with ETV1, 1.01 fold enrichment (6-mer frequency, TF over GST control).
